Compound activity (PubChem)
MRP reversal – MRP-mediated drug resistance reversal; H69AR cells + 2 uM doxorubicin, CellTiter-Glo, 72 h; differential viability (reversal), % at 10 µM; 85,000 tested, 0.04% active;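 active = viability drop by adding the cancer drug above about 55%, with treated viability meeting a 40% cutoff, limit read from the data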;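 note: viability without doxorubicin minus viability with 2 µM doxorubicin for each compound; larger differential means the compound sensitizes cells more to doxorubicin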
CD11b adhes enh – enhancers of human CD11b/CD18 binding to fibrinogen; K562 CD11b/CD18 adhesion to fibrinogen, ATPlite luminescence; activation, % at 10 µM; AID 1499; 93,000 tested, 0.07% active; P05107+P11215;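 active = 10 µM primary screen giving 50% or more activity, confirmed by 40% or more on retest at that dose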
Pyk2 oligo antag – blocks oligomerization of human Pyk2 in cells; Q293 cells, Pyk2 FERM NanoBiT luminescence; hits give low values; z-score (the deposit names both 25 µM and 10 µM); 99,000 tested, 0.83% active; Q14289;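 active = Z-score of -3 or lower, scaled per plate to the spread of control and sample wells; inactive = z-score above -3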;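 note: negative z-score means lost luminescence so less FERM oligomerization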
Target sequence (Q14289 whole entry, looked up): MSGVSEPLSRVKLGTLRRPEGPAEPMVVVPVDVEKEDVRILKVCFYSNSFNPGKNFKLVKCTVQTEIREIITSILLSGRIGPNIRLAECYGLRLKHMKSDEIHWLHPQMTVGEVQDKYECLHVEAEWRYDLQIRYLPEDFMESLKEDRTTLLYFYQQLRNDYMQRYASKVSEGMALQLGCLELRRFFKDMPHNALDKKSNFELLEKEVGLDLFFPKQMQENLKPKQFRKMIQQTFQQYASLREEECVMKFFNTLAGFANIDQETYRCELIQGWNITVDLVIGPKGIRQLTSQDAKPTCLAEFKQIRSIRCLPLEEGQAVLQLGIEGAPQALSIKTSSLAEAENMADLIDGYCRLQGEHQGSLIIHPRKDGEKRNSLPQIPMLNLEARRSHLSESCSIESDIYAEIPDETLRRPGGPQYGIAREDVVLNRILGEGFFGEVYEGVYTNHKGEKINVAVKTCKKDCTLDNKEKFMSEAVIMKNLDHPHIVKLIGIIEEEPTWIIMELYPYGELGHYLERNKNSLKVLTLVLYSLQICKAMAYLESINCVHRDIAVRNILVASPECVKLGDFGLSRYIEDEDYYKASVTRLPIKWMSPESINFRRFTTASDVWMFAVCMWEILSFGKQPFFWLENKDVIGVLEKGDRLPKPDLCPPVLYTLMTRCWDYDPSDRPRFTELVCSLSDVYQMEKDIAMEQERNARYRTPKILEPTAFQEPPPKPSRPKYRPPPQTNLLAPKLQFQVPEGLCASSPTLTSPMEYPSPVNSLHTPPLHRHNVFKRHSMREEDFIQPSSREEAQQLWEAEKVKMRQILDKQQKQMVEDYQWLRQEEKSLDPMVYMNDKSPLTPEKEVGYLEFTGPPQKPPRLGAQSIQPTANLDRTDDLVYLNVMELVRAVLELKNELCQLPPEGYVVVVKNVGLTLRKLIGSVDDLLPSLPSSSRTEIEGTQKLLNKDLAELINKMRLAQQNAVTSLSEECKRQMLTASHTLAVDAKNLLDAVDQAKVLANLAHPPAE
Cav3 T inh – human Cav3.2 channel inhibition, primary screen. Cav3.2-expressing cells, Fluo-4 calcium fluorescence FDSS; hits give low values. 100,000 tested, 4% active. O95180. B-score at 10 µM;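 active = single-dose well whose peak fluorescence ratio is a statistical outlier from its plate by either plate-standardised score or position-corrected B-score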
Mac1 fbg inh – blocks human CD11b/CD18 adhesion to fibrinogen; P05107+P11215; K562 CD11b/CD18 adhesion to fibrinogen, ATPlite luminescence; Mn2+ added to activate the integrin; inhibition, % at 10 µM; 93,000 tested, 0.54% active;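 active = primary inhibition of 50% or more at 10 µM, then 40% or more on retest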
MRP1 act – activates MRP-1 | H69AR cells + doxorubicin, viability rescue, CellTiter-Glo | 140,000 tested, 0.61% active | AID 799 | viability increase, % at 10 µM;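 active = viability gain under doxorubicin at or above a set limit, the compound median plus 3 SD, cut at about 4.7% in these data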;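 note: MRP-1 overexpressing cells given doxorubicin 25 µM after compound pretreatment; 18-22 h compound pretreatment then 72 h with doxorubicin before readout; 0% = doxorubicin-only wells and 100% = vehicle-treated cells without doxorubicin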
An asterisk follows results filed as active; nt = no result given. The list is not random: actives were taken first. Their share in the collection is about 4.1%.

SMILES	MRP reversal	CD11b adhes enh	Pyk2 oligo antag	Cav3 T inh	Mac1 fbg inh	MRP1 act
CC(OC(=O)c1cccs1)C(=O)Nc1nc(-c2ccccc2)cs1 (stereo unspecified)	nt	2	nt	nt	32	-1
COc1cc(C2CC(=O)c3cnc(NC(=O)COc4ccccc4)nc3C2)cc(OC)c1OC (stereo unspecified)	1	1	-3.1*	0.24	-10	-1
FC(F)(F)c1cc(C(F)(F)F)c2ccc(Oc3ccccc3)nc2n1	nt	nt	1.4	-4.7*	nt	-3
Cc1ccc(N(CC(=O)Nc2ccccc2C(=O)NCc2ccco2)S(=O)(=O)c2ccccc2)cc1C	nt	-1	-1.8	-6*	-6	1
CC(NC(=O)Nc1ccccn1)N1C(=O)C2C3C=CC(C3)C2C1=O (stereo unspecified)	nt	nt	-0.21	0.13	nt	-2
COc1ccc(C(=O)O/N=C/c2ccc(S(=O)c3ccc(Cl)cc3)nc2)cc1 (stereo unspecified)	nt	nt	-1.1	0.11	nt	-6
COc1ccc(C2CN=NC23CCCc2ccccc2C3=O)cc1 (stereo unspecified)	nt	-3	0.31	-4.2*	25	-5
O=c1[nH]cnc2nn(-c3ccccc3)nc12	12	-4	1.1	-3.7*	11	-1
O=C1CC(O)(C(F)F)Oc2ccc3ccccc3c21 (stereo unspecified)	4	0	-0.6	nt	-5	0
COc1ccc(S(=O)(=O)Nc2ccc(S(=O)(=O)N3CCCC3)cc2)cc1	3	-4	-1.6	-0.075	-10	-1
Cc1ccc(N2C(=O)/C(=C\c3ccco3)SC2=S)cc1	nt	nt	0.73	-0.24	nt	-2
CCn1c(C(=O)N2CCC(C(=O)NCCCSC3CCCCC3)CC2)cc2sccc21	-8	3	nt	-7*	-1	-2
CCN(CCCNC(=O)CNC(=O)Cn1cnc2ccccc2c1=O)c1cccc(C)c1	-8	7	1.6	-3.9*	1	-2
N#CCSc1nnc(Cc2cccc3ccccc23)n1C1CCCCC1	-6	2	-2	-5.7*	0	-1
COc1ccc(Cn2cnc3c([N+](=O)[O-])c(C)c(C)cc32)cc1	nt	nt	-0.47	-6.2*	nt	-4
COCCn1c(C)cc(C(=O)COC(=O)c2n[nH]c3ccccc23)c1C	-4	-6	0.64	-2.3	53*	-1
Cc1cc(C)n(CNc2nc(C(F)(F)F)cs2)n1	nt	-4	2	-0.33	1	0
COc1ccc(C2CC(c3ccccc3)Nc3nc(NC(=O)c4ccco4)nn32)cc1 (stereo unspecified)	28	0	-3.7*	-1.3	-8	-4
COc1ccc(OC)c(NC(=O)Cn2c(=O)n(CC(=O)NCc3ccco3)c(=O)c3ccccc32)c1	14	-4	-1	0.9	-51	-2
Cc1ccc(C(=O)NNC(=O)C(C)Sc2nc(N)cc(N)n2)cc1 (stereo unspecified)	nt	4	-0.13	0.71	-5	-1
O=S1(=O)N=C(Oc2ccccc2)c2ccccc21	-5	0	0.02	-0.31	6	-1
O=C1c2ccccc2C(Nc2cccc(C(F)(F)F)c2)N1Cc1ccco1 (stereo unspecified)	-11	-3	-1.9	-5.2*	40	-2
Nc1c2c(nc3ccn(Cc4ccccc4)c(=O)c13)CCC2	-1	-4	-0.41	-0.084	-8	-3
Cc1oc(-c2ccc(Cl)cc2)nc1CN1CCC(C(=O)NCc2cccs2)CC1	13	1	0.49	-7.5*	-30	-4
CCN1/C(=C2\SC(=S)N(Cc3ccccc3)C2=O)Sc2ccccc21	nt	28	nt	nt	0	-1
SMILES	MRP reversal	CD11b adhes enh	Pyk2 oligo antag	Cav3 T inh	Mac1 fbg inh	MRP1 act
CC(C)(C)c1ccc(C(=O)OCCNC(=O)c2c(Cl)nc3ccccn23)cc1	5	5	-3.2*	-1.9	2	-3
COc1ccc(S(=O)(=O)Nc2ccc(S(=O)(=O)N3CCCCC3)cc2)cc1	5	nt	-3	-6.6*	nt	-3
O=C(NCc1ccccn1)C1CC(c2ccc(Cl)c(Cl)c2)=NO1 (stereo unspecified)	8	4	1.9	-1.6	13	-2
CCN(CCNC(=O)Cn1cc2c(n1)CCCC2)c1ccccc1	-3	13	nt	-0.38	-18	0
O=C(NC1CCCCC1)C(c1ccc(F)cc1)N(C(=O)c1cccs1)c1ccc2c(c1)OCO2 (stereo unspecified)	nt	35	-0.46	0.36	-18	-3
COc1ccc(OC)c(NS(=O)(=O)c2ccc(SC)cc2)c1	-25	nt	-0.18	-3.2	nt	-5
COC(=O)/C(=C/Nc1ccc(O)cc1)[N+](=O)[O-]	-26	-3	-0.79	-0.013	2	5.2*
CC(C)(CO)NCC(O)COc1ccc2c(c1)CCC2 (stereo unspecified)	nt	4	nt	nt	0	-1
O=C(Nc1ccccc1O)c1cc(S(=O)(=O)N2CCOCC2)c(Cl)cc1Cl	4	-4	0.09	-1.1	2	-1
Brc1cccc(-c2nnc(SCc3ccon3)n2-c2ccccc2)c1	-9	1	nt	-4.6*	-2	-4
N#CC(C(=O)NCc1ccccc1)c1nc2ccccc2nc1N1CCCC1 (stereo unspecified)	nt	17	0.39	-6*	-4	-3
Cc1cccc(-n2nnnc2SCc2csc(-c3ccccc3)n2)c1	-4	nt	-1.8	-3.3*	nt	2
N#C/C(=C/c1ccc(Sc2nc3ccccc3[nH]2)o1)c1ccccc1F	-15	-8	-2.6	-2.9	98	-2
CCC1CCc2c(sc(NC(=O)CSc3nc(-c4ccco4)cc(C(F)(F)F)n3)c2C#N)C1 (stereo unspecified)	-1	2	1.3	-0.15	-21	1
COCCNC(=O)Cn1cnc2c1c(=O)n(C)c(=O)n2C	-7	-4	-0.57	-5.3*	4	-2
Cc1ccc(S(=O)(=O)Oc2ccccc2/C=N/NC(=O)c2c(Cl)cnn2C)cc1	-53	nt	-1.1	-8.9*	nt	-5
O=C(NCc1ccco1)C(c1ccccc1)N(Cc1ccccc1)C(=O)Cn1nnc2ccccc21 (stereo unspecified)	-24	nt	-4.1*	-0.033	nt	-3
Cc1ccc(NC(=O)CSc2ncccc2C(=O)Oc2cccc([N+](=O)[O-])c2)cc1Cl	nt	nt	nt	nt	nt	-4
COc1ccc(NC(=O)CSc2nnc(Cc3cccn3C)n2-c2ccc(F)cc2)cc1	6	3	nt	-2.9	-4	0
Cc1ccc(C(=O)Nc2nc(-c3cccnc3)cs2)o1	10	-3	0.04	0.0093	14	-4
CCN(CCCNC(=O)CC(C(=O)N1CCc2ccccc21)n1ccnc1)c1ccccc1 (stereo unspecified)	6	1	-0.53	-4.6*	12	-2
Cc1c(Cl)cccc1Nc1nc(N)nc(CN2CCc3ccccc3C2)n1	-48	-3	-0.34	-4*	3	-3
O=C(CSCc1ccccc1Br)N/N=C/c1ccc2c(c1)OCO2	nt	-5	nt	nt	69	3
